TRHR agonist: TRH receptor (human) agonism | P34981 | TRHR cells, calcium flux fluo-8, FDSS agonist mode | activation, % at 2 µM | 360,000 tested, 0.18% active | AID 493084; also: 0% is about no effect
Target sequence (P34981 whole entry, looked up): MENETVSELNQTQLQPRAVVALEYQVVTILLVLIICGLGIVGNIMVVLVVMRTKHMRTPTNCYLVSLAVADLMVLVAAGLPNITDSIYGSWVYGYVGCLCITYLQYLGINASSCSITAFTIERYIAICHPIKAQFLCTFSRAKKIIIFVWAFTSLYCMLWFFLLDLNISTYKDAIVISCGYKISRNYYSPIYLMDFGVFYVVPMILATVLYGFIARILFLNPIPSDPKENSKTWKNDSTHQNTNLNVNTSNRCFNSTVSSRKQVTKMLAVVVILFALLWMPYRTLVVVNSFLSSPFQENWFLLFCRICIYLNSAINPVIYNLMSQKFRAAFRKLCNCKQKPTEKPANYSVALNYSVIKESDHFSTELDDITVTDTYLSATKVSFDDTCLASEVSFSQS
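TRHR-expressing cells loaded with fluo-8 calcium dye; 23 nL library compound pin-transferred, kinetic FDSS fluorescence (Ex 480/Em 530) recorded about 180 s for agonist-induced calcium release, before a 10 nM TRH EC20 addition for potentiator mode.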
D1 agonist: human D1 receptor agonism. AID 504660. P21728. HEK293 T-REx D1 cells, calcium flux, agonist mode. 360,000 tested, 1% active. activation, % at 2 µM; also: 0% is about no effect
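Agonism was scored from calcium flux recorded over 180 s (1 read/s) after pintool compound addition, following a 10-cycle baseline. Cells were inducible force-coupled HEK293 TREx D1, plated overnight at 30 C and loaded with no-wash calcium dye.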
D1 PAM: human D1 dopamine receptor positive modulation. P21728. potentiation, % at 10 µM. HEK293 TREx D1 cells, calcium flux, dopamine EC20 potentiation. 360,000 tested, 0.036% active; in the data active = potentiation above about 30%; also: 0% is about no effect
TRHR PAM: allosteric enhancers of human TRH receptor; TRHR cells, fluo-8 calcium fluorescence, EC20 TRH enhancement; AID 493056; 360,000 tested, 0.66% active; P34981; enhancement, % at 2 µM; in the data active = enhancement above about 30%; also: 0% is about no effect
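TRHR-expressing cells loaded with fluo-8 calcium dye were read kinetically (ex 480/em 530) during compound addition, then stimulated with an EC20 of TRH (10 nM final). Enhancement of the Gq-mediated intracellular calcium response was scored.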
D1 antagonist: blocks dopamine activation of the human D1 receptor. HEK293 TREx D1 cells, calcium flux, dopamine EC80; hits give low values. P21728. AID 504652. activity change, negative = inhibition, % at 10 µM. 360,000 tested, 3.2% active; in the data active = activity change below about -30%; also: % is scaled to controls: 0 for no effect and ±100 for the full control effect
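Allosteric or orthosteric antagonism assessed as attenuation of the calcium response to EC80 dopamine, added 180 s after compound, in induced HEK293 Trex D1 cells loaded with no-wash calcium dye.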
Numbers without * were called inactive; nt = not tested or not shown; ! = not confirmed by another sample. This is a sample that favours compounds with a hit; in the whole collection about 4.6% have one here. Rule as the data show it, unless noted: active = activation above about 30%; inactive = the rest.

SMILES	TRHR agonist	D1 agonist	D1 PAM	TRHR PAM	D1 antagonist
CCCS(=O)(=O)N1CCCC(C(=O)Oc2ccccc2Cl)C1 (stereo unspecified)	0	0	-8	-4	29
CN=c1c([N+](=O)[O-])nn(-c2ccc3c(c2)OCCO3)n1O	0	3	0	-1	3
Cc1ccc(C(=O)Nc2ccc(N3CCN(C)CC3)cc2)cc1C	-1	1	-19	7	-31*
CCOC(=O)/C(=N/Nc1ccc(OC)cc1)N1CCCc2ccccc21	-1	0	-3	-3	-42*
Cc1cccc(-c2cc(=O)c(C(=O)O)cn2-c2ccc(F)cc2F)c1	0	3	-7	5	-40*
Cc1ccc(CNC(=O)c2ccc(CSCc3ccccc3Cl)o2)cc1	0	12	-2	5	-3
CNCC/C=C1/c2ccccc2CSc2ccccc21	1	19	-27	0	-51*
Cn1c(=O)oc2cc(S(=O)(=O)NCc3ccc(Cl)cc3)ccc21	0	4	-5	-9	-37*
O=C(Oc1cc(-c2ccccc2)no1)c1ccc(F)cc1	0	1	0	-3	-47*
CCCSc1ncc(Cl)c(C(=O)N(Cc2ccccc2)c2ccc(OC)cc2)n1	2	16	-2	-9	-36*
Cc1ccccc1NC(=O)c1c(C)oc2ccc(O)c(CN3CCCCCC3)c12	-1	5	-1	7	1
Cc1ccc(NC(=O)CSc2nc(-c3ccco3)cc(C(F)(F)F)n2)cc1C	1	4	-3	1	-12
CN(C)CCCN1c2ccccc2CCc2ccccc21	1	17	-5	-3	-41*
COC(=O)C1(CCSC)NC(c2ccc(O)cc2)C2C(=O)N(c3ccc(F)cc3)C(=O)C21 (stereo unspecified)	1	7	2	-5	0
O=C(c1ccc(-c2ccccc2)cc1)C1CCCN(C(=O)Cn2cncn2)C1 (stereo unspecified)	0	4	0	-5	8
Cc1ccc(-c2nc3ccccc3[nH]2)s1	-1	2	1	35*	1
Cc1cc(=O)[nH]c2nnc(SCC(=O)N3CC(C)OC(C)C3)n12 (stereo unspecified)	0	3	-4	-1	33
CCCC(=O)Nc1ccccc1N1CCN(C(=O)C(C)C)CC1	-1	0	-1	32*	11
CCOC(=O)C1CCN(C(c2ccc(OCC)cc2)c2c(O)cc(C)n(CCOC)c2=O)CC1 (stereo unspecified)	0	1	-2	0	-5
CC1Cc2ccccc2N1Cc1cc(=O)c(OCC(=O)Nc2ccccc2)co1 (stereo unspecified)	0	3	-4	1	-33*
CCOc1ccc(NC(=O)CSc2ncc3c(n2)-c2ccc(Cl)cc2N(Cc2ccccc2)S3(=O)=O)cc1	0	5	0	1	22
Cc1nnc(SCC(=O)NC2CCCc3c2cnn3-c2ccccc2F)o1 (stereo unspecified)	1	1	-1	7	-39*
CCOC(=O)c1nn(-c2ccc(C)cc2)c(=O)cc1OCC(=O)Nc1cccc(C)c1	0	7	-11	17	0
COc1ccc(NC(=O)CN(C)S(=O)(=O)c2ccc3c(c2)CCCN3C(C)=O)cc1	0	0	-1	-1	-42*!
FC(F)(F)c1cnc2c(c1)[nH]c(=S)n2-c1ccc(Cl)cc1	4	9	13	-1	-16
SMILES	TRHR agonist	D1 agonist	D1 PAM	TRHR PAM	D1 antagonist
Cc1ccccc1NC(=S)NCC1CCN(C(C)c2ccccc2)C1 (stereo unspecified)	-1	0	-4	1	-36*
O=C(COC(=O)C12CC3CC(CC(O)(C3)C1)C2)NCCc1ccc(Cl)cc1	0	1	-14	-8	-40*
COc1ccc(CCNC(=O)c2ccc(Cl)c(S(=O)(=O)N(C)c3ccccc3)c2)cc1	0	18	-4	-3	-31*
O=C(c1ccc(OC2CCN(CCc3ccccc3)CC2)cc1)N1CCC[C@H]1CO	1	0	-5	5	-79*
O=C(NCCc1csc(-c2ccc(Cl)cc2)n1)c1cccs1	-1	3	-4	-4	-25
O=C(Nc1cccc(F)c1)[C@H](CSCc1ccccc1)N1Cc2ccccc2C1=O	3	10	-5	-1	0
Cc1ccc(Cn2cc(/C=N/NC(=O)Cc3nnc(NC(=O)c4ccc(C)cc4)s3)c3ccccc32)cc1	-1	1	-2	5	10
COc1cccc(OCc2cc(C(=O)N3CCC(c4ccncc4)CC3)no2)c1	0	14	-11	1	-36*
O=C(CCn1c(=O)oc2ccccc21)Nc1cccc(Br)c1	0	4	-2	-1	-21
COc1ccccc1N(CC(=O)Nc1ccc(Br)cc1F)S(=O)(=O)c1cccs1	1	5	2	12	7
COc1ccc(-n2cc(-c3ccccc3)c3c(NCCc4ccc(OC)c(OC)c4)ncnc32)cc1	1	1	-1	-6	-2
COc1ccc([N+](=O)[O-])cc1NC(=O)Nc1ccc(OC)c(OC)c1	0	-1	-7	1	nt
CC(C)(C)c1ccc(C(=O)Nc2ccc(CN3CCS(=O)(=O)CC3)cc2)cc1	0	19	-2	2	-9
CCc1cc(=O)oc2cc(OCC(=O)NCCCn3ccnc3)ccc12	0	3	-3	-4	-37*
O=S(=O)(NCc1ccc(Cl)cc1)c1ccc(N2CCCCS2(=O)=O)cc1	-2	20	-1	-1	-35*
CC1=C/C(=C\C=C(C#N)C#N)N(C)c2ccccc21	24	45*	-12	-4	-35*
Cc1cc(OCC(=O)OCC(=O)NC2CCCC2)ccc1Cl	0	9	-5	0	-36*
CC1CC(C)(C)CC2(C1)NC(=O)N(CC(=O)Nc1cc([N+](=O)[O-])ccc1F)C2=O (stereo unspecified)	1	1	-6	2	-33*
COc1cccc(Nc2nc3ccccc3nc2NS(=O)(=O)c2cccs2)c1	1	16	-6	-3	-32*
COc1ccc(CC(=O)OCC(=O)Nc2cccc(Cl)c2)cc1	0	3	-3	3	16
CCN(C(=O)Cn1c([N+](=O)[O-])cnc1C)c1ccccc1	2	4	1	-4	1
CN1CCN(c2ccc(S(=O)(=O)N3CCCCC3)cc2NC(=O)c2ccc(C#N)cc2)CC1	1	1	-2	1	-45*
O=C(NC(=S)NNC(=O)c1ccc(Cl)cc1Cl)c1cccnc1	0	0	-4	6	-16
CCCCN(C)C(=O)CN1C(=O)CCn2nc(-c3cn(C)c4ccccc34)cc21	0	0	1	1	1
COc1ccc(N=C2NC(=O)C(CO)(CO)S2)cc1	0	2	-10	9	-51*
O=C(NCCc1ccccc1)C1COc2ccccc2C1 (stereo unspecified)	0	3	-3	-2	-7
CCN(CC)C(=O)COc1ccc(/C(C)=N/NC(=O)c2ccccc2O)cc1	0	2	-4	6	-51*

Source: PubChem BioAssay
